Experimental data from ChEMBL document CHEMBL4513216, “Probing the Open Global Health Chemical Diversity Library for Multistage-Active Starting Points for Next-Generation Antimalarials” (ACS Infect Dis, 2020).
Hit rate of the full screen: of about 65,000 compounds, about 2,100 (3.2%) showed an effect of 50% or more. The median lay at about -52%. The sample as a whole holds a higher share of strong results than the screen did.

Each compound was assayed on Plasmodium falciparum (assay: Screen against P. falciparum Asexual Blood Stage (ABS), at 5uM). Conditions: tested at 5 uM.
Type: functional, Dd2

Compound | INHIBITION [%]
Cn1ncc2c(N3CCCC4(CCNC4)C3)nc(C(C)(C)C)nc21 (stereo not given) | 38.2
COc1ccccc1OCC(=O)N1CCN(Cc2noc(C)n2)CC1 | -68.9
COc1ccc(CCN)cc1-c1ccc(O)cc1 | 85.6
COc1c(CNCCc2c[nH]c3cc(F)ccc23)c(C)nn1C | 50
Cc1cccc(CN2C[C@@H]3OCCN(C)[C@@H]3C2)n1 | -14.4
CCOCC(O)CN1CCN(C(=O)Cc2cccc(C)c2)CC1 (stereo not given) | 59.6
CN[C@@H]1CCC[C@@H](Oc2ccccc2Oc2ccc(C)cc2)[C@@H]1O | 90.3
CN(C)CCN(Cc1cccnc1)C(=O)c1ccn(-c2ccccc2)n1 | 87.4
Cc1nc(CN2CCO[C@@H]3CNCC[C@@H]3C2)cs1 | -15.7
Nc1cc(-c2cccc3c2CCNC3)ncn1 | -47.8
c1ccc(CN2CCC3(CC2)CCN(Cc2cccnc2)C3)nc1 | 21
Cc1ccc(N2CCC3(CCCN3Cc3ccn(C)n3)CC2)nn1 | -63.5
COc1ccc(CNC(C)Cn2cccn2)cc1F (stereo not given) | -60.6
CCc1ccc(CN2CCN(C)c3ncccc3C2)o1 | -114
Cc1ccc2c(n1)N(CC(C)C)CCN(S(C)(=O)=O)C2 | -82.4
Cc1cnn(CC(C)NCc2cccc(C#N)c2)c1 (stereo not given) | -41.8
CCN1CCN(C(=O)COc2ccc(CN(C)S(C)(=O)=O)cc2)CC1 | 3.25
COc1cccc(CC(C)NCC(=O)Nc2ccccc2C)c1 (stereo not given) | -75
Cc1cccc(N2CCC(NC(C)c3cccs3)CC2)n1 (stereo not given) | -22.7
Cc1cccc(Nc2cccc(C3CCCN(Cc4ncc[nH]4)C3)n2)n1 (stereo not given) | 89.4
COc1ccc(CC(C)Nc2cccc(F)c2)cc1 (stereo not given) | -65.5
COCCN1CCN(c2cccc(C)n2)Cc2ccc(C)nc21 | -14.7
CN1CCCC(c2cncc(C(=O)NCc3ccccc3Cl)n2)C1 (stereo not given) | 72.4
CN1CCc2nc3c(c(N)c2C1)CCCN3C | -7.55
CN1CCN(c2ccccc2CNC(=O)Cc2ccccc2F)CC1 | 77
CC(C)NC(=O)[C@H]1C[C@@H]2[C@@H](C1)OCCN2Cc1ccccn1 | -84.2
NCC1Cc2cc(-c3nccc(N4CCC(O)CC4)n3)cc(F)c2O1 (stereo not given) | 83.1
CC(Cn1ccnc1)NCc1csc2c1CCCC2 (stereo not given) | 22.3
COCCNC(=O)[C@@]12CCO[C@@H]1CCN(Cc1cc(C)on1)C2 | -32
CCN(CC)Cc1ccccc1NC(=O)N(C)Cc1ccccc1O | 85
